Source: PubChem BioAssay (National Center for Advancing Translational Sciences (NCATS))
SMN2 splice up: SMN2 splice variant enhancement | HEK293 SMN2-luciferase splicing reporter, luminescence, 30-36 h | Potency, µM (top dose mostly 46.1 µM), inactives show top-dose activity change, positive = activation, usual class: activators | actives 2.8% (n = 210,000) | AID 1458; also: % of control where 0% means no effect; nearly all actives have a fitted effect of over 55% in size
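qHTS luciferase splicing reporter: luminescence rises when SMN2 exon 7 is included in transfected HEK293 cells. Compound exposure lasted 30-36 h at 37C, with 4.5 mM final sodium butyrate as control, followed by a ONE-Glo read.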
ELG1 genotoxic: genotoxicity induction in ELG1-luciferase HEK293T cells | AID 504466 | actives 1.3% (n = 330,000) | Potency, µM (series often up to 46 µM), for inactives: at the highest dose activity change, positive = activation, hits mostly activators | HEK293T ELG1-luciferase reporter, luminescence, 16 h; also: % of control where 0% means no effect; nearly all actives have a fitted effect of over 60% in size
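16 hr compound incubation (37 °C, 5% CO2) of HEK293T cells carrying luciferase-tagged ELG1; luciferase then measured by ONE-Glo luminescence after 30 min at RT.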
NPC1 prom act: NPC1 promoter activation. Huh7 NPC1 promoter luciferase reporter, 24 h. Potency, µM (doses to about 9.22 µM), inactives show at the highest dose activation, most hits filed as activators. actives 2.4% (n = 320,000). AID 485313; also: % of control where 0% means no effect; nearly all actives have a fitted effect of over 60% in size
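Stable NPC1-promoter luciferase Huh7 line; cpd (DMSO) 24 h, 37 °C, 5% CO2; Amplite luciferase reagent 10 min RT; luminescence readout. qHTS format.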
FLuc counter: firefly luciferase modulation, counter-screen for miR-21 project. Potency, µM (top dose mostly 57.5 µM), without a hit: top-dose activity change, negative = inhibition, hits mostly inhibitors. AID 588342. P08659. actives 6.9% (n = 360,000). purified FLuc, Km substrates, luminescence inhibition;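 also: plate controls were vehicle for no effect and reference inhibitor for full effect; nearly all actives have a fitted effect of over 55% in size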
Target sequence (P08659 whole entry, looked up): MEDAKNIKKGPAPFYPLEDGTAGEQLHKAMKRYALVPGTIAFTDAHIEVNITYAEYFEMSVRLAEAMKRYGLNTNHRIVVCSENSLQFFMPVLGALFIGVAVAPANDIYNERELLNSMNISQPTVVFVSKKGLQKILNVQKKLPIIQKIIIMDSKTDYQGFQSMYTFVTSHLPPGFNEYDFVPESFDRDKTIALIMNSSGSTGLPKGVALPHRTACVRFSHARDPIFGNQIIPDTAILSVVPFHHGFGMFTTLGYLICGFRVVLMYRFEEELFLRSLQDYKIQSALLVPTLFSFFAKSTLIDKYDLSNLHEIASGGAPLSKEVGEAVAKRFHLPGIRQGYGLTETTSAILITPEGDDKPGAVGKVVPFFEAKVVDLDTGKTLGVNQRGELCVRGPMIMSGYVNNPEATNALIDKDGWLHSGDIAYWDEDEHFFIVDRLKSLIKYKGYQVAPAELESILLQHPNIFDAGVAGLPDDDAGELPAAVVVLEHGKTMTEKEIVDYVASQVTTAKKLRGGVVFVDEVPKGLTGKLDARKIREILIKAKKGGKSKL
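Purified P. pyralis luciferase, 10 nM final, with Km-level 10 uM D-luciferin and 10 uM ATP in 50 mM Tris acetate pH 7.5, 10 mM Mg acetate, 0.01% Tween-20, 0.05% BSA; 6-point qHTS titration about 60 µM downward; luminescence read.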
KinaseGlo FLuc: counter-screen: inhibitors of Kinase-Glo firefly luciferase; Kinase-Glo luciferase, ATP luminescence, 8 min; AID 1379; Potency, µM (titrated, usually from 38.3 µM), for the others: at the highest dose activity change, negative = inhibition, actives largely listed as inhibitors; Q27757; actives 0.28% (n = 200,000); also: % is scaled to controls: 0 for no effect and ±100 for the full control effect; nearly all actives have a fitted effect of over 60% in size
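Inhibition of Kinase-Glo luciferase light generation was assessed at 10 uM ATP in pH 7.2 imidazole buffer, with luminescence measured after eight minutes at ambient temperature.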
Rab9 promoter act: activators of Rab9 promoter | Huh7 Rab9 promoter-luciferase reporter, luminescence, 24 h | Potency, µM (top dose mostly 9.22 µM), without a hit: top-dose activation, negative = inhibition, most hits filed as activators | actives 2.8% (n = 320,000); also: % of control where 0% means no effect; nearly all actives have a fitted effect of over 60% in size
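Cells were plated at 1500 per well in reduced-serum medium with 10% FBS and left 2 h. Compound in DMSO was then added for 24 h at 37 °C. Reporter signal was read by luminescence after 10 min with luciferase detection reagent.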
* = called active by the depositor; u = inconclusive; x = no result given; [ ] = another dose, or the depositor's remark. An excerpt weighted towards active compounds, which were near 7.4% of everything screened. Calls follow the shape of the dose curve; as a rule, active = well fitted curve in the direction sought with a large enough effect; inconclusive = small, poorly fitted or top-dose-only effect, or another doubt; inactive = no such curve, though single readings can be large; an effect the other way counts as inactive or inconclusive. Potency is read from the fitted curve at half-maximal effect.

SMILES | SMN2 splice up | ELG1 genotoxic | NPC1 prom act | FLuc counter | KinaseGlo FLuc | Rab9 promoter act
Cc1cc2nc(-c3ccc(=O)[nH]c3)n(Cc3ccccc3)c2cc1C | x | u | -4% | 15µM* | x | 11%
CCCCN(CC)C(=O)c1cc2cc3ccc(OC)cc3nc2o1 | -5% | 4% | u | 15µM* | -2% | u
CCN=C1S/C(=C\c2ccc(-c3cccc(C(=O)O)c3)o2)C(=O)N1CC | 3.5µM* | 1.6µM* | 0.63µM* | 0.76µM* | 1% | 0.4µM*
Cc1ccc(OCc2nc3ccccc3[nH]2)cc1 | 3.5µM* | u | 1.4µM* | 1.3µM* | -14% | 0.63µM*
C=CCSc1n[nH]c(-c2ccc(OCCCC)cc2)n1 | u | 18µM* | u | 15µM* | 1% | u
CN1CCN(c2ccc(NC(=O)c3ccc4c(c3)OCCO4)cc2)CC1 | 11µM* | 4.6µM* | 2.2µM* | 6µM* | 1% | 3.2µM*
Cc1ccc(NC(=O)c2cccc(NC(=O)CC3SC(N4CCCCC4)=NC3=O)c2)nc1 (configuration not stated) | x | 0% | 12% | 11µM* | x | 29%
Cc1csc(Nc2ccc(Cl)cc2)n1 | u | u | u | 12µM* | 2% | u
O=C1C[C@H]2C(=O)[C@@H]1[C@@H](C(=O)O)[C@H]2C(=O)O | -8%[9.22 µM] | x | x | x | 2%[7.66 µM] | x
CSc1nc(N)nc(-c2cccs2)c1C#N | -11% | 6% | 1% | u | 0% | 1%
COc1ccc(C(=O)NCCn2ccc3ccccc32)cc1 | 13µM* | u | u | 11µM* | -5% | 1.4µM*
CC(=O)Oc1ccc(C(=O)Nc2ccccc2C(=O)Nc2cccc(C(=O)O)c2)cc1 | x | 12% | 0% | 4.3µM* | x | 1%
N[C@@](CCc1ccccc1)(C(=O)O)c1ccccc1 | -10%[9.22 µM] | x | x | x | -1%[7.66 µM] | x
C[C@@H](O)C#C[Si](C)(C)c1ccccc1 | 6% | x | x | x | -1% | x
CCN(C(=O)c1nn(-c2ccc(OC)c(Cl)c2)c(=O)c2c1c1ccccc1n2C)c1cccc(C(F)(F)F)c1 | 6% | x | x | 0% | x | x
Cc1nc(NC(=S)NC(=O)c2ccccc2)sc1C(=O)N(C)C | 2% | 6% | 24% | u | -3% | 25%
COc1ccc2c(c1)c1c(C)c3cnccc3c(C)c1n2CCCN | -1%[9.22 µM] | x | x | x | -1%[7.66 µM] | x
CC1=C(C(=O)Nc2cccc(C(F)(F)F)c2)C(c2ccccc2)n2ncnc2N1 (configuration not stated) | x | x | x | 4% | x | x
O=C(Nc1ccc(S(=O)(=O)N2CCc3ccccc32)cc1)c1ccc2c(c1)OCO2 | -31% | 23µM* | 6% | -13% | 7% | -11%
CCn1c(=S)[nH]c2cc(S(=O)(=O)N3CCCCC3)ccc21 | x | 9.2µM* | -3% | 7% | 2% | -4%
CCOC(=O)c1cc(-c2ccc(/C=C3/C(=O)N(c4ccc(C(=O)O)cc4)N=C3C)o2)ccc1Cl | x | 4% | -12% | u | x | -9%
COc1cc2c(cc1OC)/C(=C/C(=O)c1ccccc1)NCC2 | x | 12% | 22% | -18% | x | -2%
Cc1ccc(S(=O)(=O)N(C)C)cc1NC(=O)COC(=O)c1ccc2c(c1)NC(=O)CS2 | x | -8% | -3% | 0% | x | -9%
Cc1ccc(C(=O)c2cc3ccccc3o2)cc1 | u | u | 2µM* | 2.1µM* | -6% | 2.2µM*
Cc1ccccc1-c1nnc(SCc2ccccc2)o1 | 14µM* | 15µM* | u | 8.5µM* | 2% | u
SMILES | SMN2 splice up | ELG1 genotoxic | NPC1 prom act | FLuc counter | KinaseGlo FLuc | Rab9 promoter act
Cc1cccc(NC(=O)c2cc3ccccc3oc2=O)c1 | x | 2.1µM* | 1.1µM* | 0.6µM* | x | 1.4µM*
c1ccc(-c2noc(-c3ccc4c(c3)OCO4)n2)nc1 | 0.5µM* | u | u | 0.24µM* | 2.8µM* | u
COC(=O)c1ccc(Nc2ncnc3c2cnn3-c2cccc(C)c2)cc1 | x | 2% | 0% | -6% | x | 3%
COc1ccc(CNC(=O)c2ccc(-c3ccccc3)cc2)cc1 | 2% | u | u | u | -4% | u
CCC(=O)N(Cc1cc2ccccc2[nH]c1=O)C(C)C | -34% | 23µM* | -4% | 0% | 2% | 16%
Cc1cccn2c(Nc3ccccc3)c(-c3ccc(N4CCOCC4)cc3)nc12 | 15% | x | x | u | x | x
CCOc1ccc(NC(=O)N2CCC(c3ccc(C)cc3)C2)cc1 (configuration not stated) | -6% | 5% | 14% | -7% | -2% | -1%
CN(C)c1ccc(NC(=O)C(=O)C2C(=O)Nc3ccccc32)cc1 (configuration not stated) | x | u | 24% | 11µM* | x | 21%
Cc1cc(N2CCN(c3cccc(C)c3C)CC2)n2nc(C)c(-c3ccc(Cl)cc3)c2n1 | 5% | x | x | -3% | x | x
O=C(Nc1ccccc1F)c1ccc(Cn2nc(N3CCN(c4ccccc4)CC3)ccc2=O)o1 | x | x | x | 4% | x | x
OCc1ccncc1.OCc1ccncc1.[Cl][Pt]([Cl])([Cl])[Cl] | -4%[9.22 µM] | x | x | x | -4%[7.66 µM] | x
CCc1ccc(-c2cc(C(=O)N/N=C/c3ccccn3)[nH]n2)cc1 | -33% | -5% | 8% | 7.6µM* | 0% | 12%
CCCCOC(=O)c1cccc(NC(=O)/C=C/c2ccccc2Cl)c1 | 1.4µM* | x | x | 6.7µM* | x | x
CC(=O)c1c(C)[nH]c(C(=O)OCc2ccccc2)c1C | u | 18µM* | u | 15µM* | -3% | u
CCOc1cccc(/C=N/NC(=O)c2cc(C3CC3)[nH]n2)c1O | x | u | -43% | 12µM* | x | -37%
CC1CCN(S(=O)(=O)c2cc(C(=O)NCCc3ccccc3)n(C)c2)CC1 | x | x | x | 2% | x | x
O=C(Nc1cccc(N2C(=O)C3CCCCC3C2=O)c1)c1ccccc1 (configuration not stated) | x | 6% | 2% | 19µM* | x | -6%
CC(C)CC(=O)Nc1nnc(S(=O)(=O)N(CC(C)C)c2ccccc2)s1 | x | x | x | 0.85µM* | x | x
Oc1ccc(O)cc1 | 9% | x | -32%[46.1 µM] | x | -3% | -42%[46.1 µM]
CCC(C)NC(=O)CNC(=O)c1nn(-c2ccc(OC)c(Cl)c2)c(=O)c2ccccc12 (configuration not stated) | x | -6% | -3% | -11% | x | -4%
CCOC(=O)c1c(C)[nH]c(C(=O)COC(=O)c2ccccn2)c1C | -10% | 5% | 0% | 6µM* | 3% | 5%
Cc1ccc(NC(=O)CN2C(=O)COc3ccc(S(=O)(=O)N4CCCCCC4)cc32)c(C)c1 | x | x | x | -3% | x | x
